# From PubChem BioAssay (NCI)
# The panel holds about 83,000 compounds, 20% with a hit somewhere; the sample as a whole holds those more often.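 Cell lines were cultured in 96-well plates, exposed to a single compound concentration, and assessed for percent growth 48 hours later.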 Active and inactive are the calls of the source.
# System: HT29 colon
# Experiment: NCI-60 one-dose screen, 48 h (100 = growth as untreated, 0 = no growth, -100 = all killed)
# Settings: 10 µM unless noted
# Protocol: Growth inhibition of the HT29 human tumor cell line is measured as a screen for anti-cancer activity. Cells are grown in 96 well plates and exposed to the test compound for 48 hours. Compounds are tested at a single concentration, which is 10^-5 M for most compounds. The reported endpoint is percent growth (GI% or GIPRCNT), where numbers from 0 - 100% represent growth inhibition, and numbers from -100% - 0 represent cell death. For example, a value of 40 represents 60% growth inhibition. A value of 0 means no net growth occurred over the course of the experiment. A value of -40 indicates 40% of cells at the beginning of the experiment died by the end of the experiment. A value of -100 means all cells are dead at the end of the experiment.
# NCI-60 Human Tumor Cell Lines Screen was performed using the standard one-dose NCI protocol, which is described in more detail at https://dtp.cancer.gov/discovery_development/nci-60/default.htm.
# Compounds with GIPRCNT values below 10 were considered active. Activity score was based on GIPRCNT using the following formula: […]
# Score is 0 for GIPRCNT values of 100 or above, 50 for GIPRCNT values of 0, and 100 for GIPRCNT values of -100.
row,SMILES,growth
1,N=c1n(Cc2ccccc2)c(N)cc(=O)n1Cc1ccccc1,26.8% (inactive)
2,Brc1cccc(-n2ncc3c(Nc4ccc(-c5nnc(-c6ccccc6)o5)cc4)ncnc32)c1,106% (inactive)
3,Cc1ccc(O)c(Cc2ccccc2)c1,97.2% (inactive)
4,COc1ccccc1NC(=O)OCC12COCN1COC2,109% (inactive)
5,CNCc1ccccc1CN(CC(=O)Nc1ccc2c(c1)CC1(C2)C(=O)Nc2ncccc21)C(=O)C(C)(C)C (stereo not given),105% (inactive)
6,O=C(Nc1cccc(Cl)c1)Nc1cc(C(F)(F)F)ccc1Cl,4.03% (active)
7,O=c1[nH]c2ccccc2n2cc3cccnc3c12,42.3% (inactive)
8,CC(=O)c1ccc(Nc2nc(Cl)nc(Oc3c(Cl)cccc3Cl)n2)cc1,73.6% (inactive)
9,O=C1OCC2=C1C(c1cccc(Br)c1)c1cc3c(cc1N2CCO)OCCO3 (stereo not given),2.11% (active)
10,CNCc1cccc2c1OCCOCCOCCC(C)S(=O)(=O)c1ccc(cc1)-c1cnc(N)c(n1)C(=O)N2 (stereo not given),15.1% (inactive)
11,CCCCCCCCNC(C)C(O)c1ccc(SC(C)C)cc1 (stereo not given),-45.4% (active)
12,Cc1cc(C)c(C#N)c(SCC(=O)c2sc3c(C#N)c(C)cc(C)[n+]3c2[O-])n1,-26.1% (active)
13,C#CC[C@@H]1C[C@]2(C)[C@H]3CC=C4[C@H]5CC(C)(C)CC[C@]5(C(=O)NCCCCN)CC[C@@]4(C)[C@]3(C)CC[C@H]2C(C)(C)[C@H]1OC(C)=O,5.83% (active)
14,CCCCC(CCc1ccccn1)C(=O)c1ccccc1 (stereo not given),109% (inactive)
15,Cc1ccc2nc(CN(CCN(Cc3nc4ccc(C)cc4[nH]3)Cc3nc4ccc(C)cc4[nH]3)Cc3nc4ccc(C)cc4[nH]3)[nH]c2c1,-98.2% (active)
16,C=C(CN1CC=CCC1)[C@@H]1CC[C@]2(C(=O)OC)CC[C@]3(C)[C@H](CC[C@@H]4[C@@]5(C)CC[C@H](OC(C)=O)C(C)(C)[C@@H]5CC[C@]43C)[C@@H]12,75.3% (inactive)
17,Cc1cc(C)c([O-])c(CN(C)CCN(C)Cc2cc(C)cc(C)c2[O-])c1.O=C([O-])c1cccc(C(=O)[O-])n1.[Ti+4],-32.8% (active)
18,CCCCCNCCCCCNc1cc(OC)cc2cccnc12,64.2% (inactive)
19,CC1CCN(Cc2ccc(NC(=O)c3cc4ccc5cccnc5c4[nH]3)cc2)CC1,6.27% (active)
20,COC(=O)C(C)NC1=C(Cl)C(=O)C(NC(C)C(=O)OC)=C(Cl)C1=O (stereo not given),98.2% (inactive)

row,SMILES,growth
1,C#CC[C@@H]1C[C@]2(C)[C@H]3CC=C4[C@H]5[C@@H](C)[C@H](C)CC[C@]5(C(=O)NCCCN5CCN(CCCN)CC5)CC[C@@]4(C)[C@]3(C)CC[C@H]2C(C)(C)[C@H]1OC(C)=O,-72.8% (active)
2,O=C(NCC(c1ccsc1)N1CCCCCC1)c1ccc(C(F)(F)F)cc1 (stereo not given),82% (inactive)
3,CCC(=O)NC(O)C(Cl)(Cl)C(C)Cl (stereo not given),95.4% (inactive)
4,COc1ccc(-c2oc(=O)ccc2-c2cc(OC)c(OC)c(OC)c2)cc1F,44.4% (inactive)
5,COc1cc(C2C=C(C)N=C3SC=NN32)cc(OC)c1OC (stereo not given),101% (inactive)
6,CCCc1n(Cc2ccc3ccccc3n2)cc[n+]1Cc1ccc2ccccc2n1,16.8% (inactive)
7,CC(C)c1[nH]ncc1-c1nc2ccc3[nH]ncc3c2c2c1CCCC2,35% (inactive)
8,C=CCn1c(C)nc2cc(Nc3nc(Nc4ccc5nc(C)n(CC=C)c5c4)nc4ccccc34)ccc21,103% (inactive)
9,c1ccc(C(Nc2ccccn2)(c2ccccc2)c2ccccc2)cc1,69.9% (inactive)
10,Cc1ccc(NC(=O)c2nc(S(C)(=O)=O)oc2-c2ccc(F)cc2)cc1Nc1ccc2ncn(C)c(=O)c2c1,15.8% (inactive)
11,CCc1ccc(Nc2cc(C)c3ccc(O)cc3n2)cc1,19.6% (inactive)
12,Nc1nc2ccc([C@@H]3Nc4ccc5[nH]ncc5c4[C@H]4[C@H]5CCC(C5)[C@H]43)cc2s1,5.7% (active)
13,COc1ccc2c(c1)CCCC21C(=O)Nc2c(Cl)cccc21 (stereo not given),21.1% (inactive)
14,Oc1ccc(Nc2ncnc3c2sc2ncccc23)cc1,43.4% (inactive)
15,CCOP(=O)(O)OP(=O)(O)OCC,102% (inactive)
16,COc1ccc(C(=O)c2cc(C)c(OC)c(C)c2)cc1OC(=O)CCl,13.3% (inactive)
17,COc1ccc(C2C3CCc4ccccc4C3=NN2C(=O)c2cc(OC)c(OC)c(OC)c2)cc1O (stereo not given),104% (inactive)
18,O=C1/C(=C\c2cccn2Cc2ccc(Cl)cc2)c2ccccc2N1c1c(Cl)cccc1Cl,85.5% (inactive)
19,CSC1=NC(=Nc2c(C)cccc2C)C2(CCC(C(C)(C)C)CC2)N1c1ccc(Cl)cc1 (stereo not given),25.5% (inactive)
20,Cc1ccc(N=CNN=C(N)N)cc1,105% (inactive)
